# Laboratory results: PubChem BioAssay (NCI)
# Compounds without any hit were thinned out: in the full panel of roughly 83,000, 20% have a hit.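 Cell lines were cultured in 96-well plates, exposed to a single compound concentration, and assessed for percent growth 48 hours later.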 A number with no mark means an inactive call. Active and inactive are the calls of the source. The calls were made as follows: active = growth percent below 10; inactive = the rest.
# What was measured:
# Experiment in all cases: NCI-60 one-dose screen, 48 h (100 = growth as untreated, 0 = no growth, -100 = all killed)
# Settings in all cases: 10 µM unless noted
# [1] = tested on: SR leukemia
# [2] = tested on: RPMI-8226 leukemia
# [3] = tested on: OVCAR-8 ovarian
# [4] = tested on: OVCAR-5 ovarian
# [5] = tested on: OVCAR-4 ovarian
# [6] = tested on: SK-OV-3 ovarian
# [7] = tested on: IGROV1 ovarian
# [8] = tested on: OVCAR-3 ovarian
# [9] = tested on: HS 578T breast
# [10] = tested on: NCI/ADR-RES ovarian
Structure (SMILES),growth [1],growth [2],growth [3],growth [4],growth [5],growth [6],growth [7],growth [8],growth [9],growth [10]
CC1(C)CC[C@]2(C(=O)NCCNCCN)CC[C@]3(C)C(=CC[C@@H]4[C@@]5(C)CCC(=O)C(C)(C)[C@@H]5CC[C@]43C)[C@@H]2C1,-45.6% (active),-19.9% (active),21.4%,106%,65.3%,89.9%,23.8%,-27.2% (active),79%,93.2%
Cc1c(C)c2c(c(C)c1NC(=O)CCCCCCC(=O)O)CCC(C)(CCCC(C)CCCC(C)CCCC(C)C)O2 (stereo not given),6.23% (active),69%,69.1%,121%,58.5%,99.3%,89.8%,65.5%,101%,77.3%
C=C(C)[C@@H]1CC[C@]2(C(=O)O)CC[C@]3(C)[C@H](CC[C@@H]4[C@@]5(C)C/C(=C/c6ccc(OC)cc6)C(=O)C(C)(C)[C@@H]5CC[C@]43C)[C@@H]12,30.9%,15.5%,23.2%,49.3%,26.8%,25%,23.8%,16.5%,49.9%,17.7%
CC(=O)OCCCCCCn1c2ccccc2c2c3c(c4c5ccccc5n(C)c4c21)C(=O)N(O)C3=O,17.1%,31.2%,66.3%,98.6%,70.5%,86.9%,49.6%,77.2%,124%,52.1%
COc1ccc2c(c1)c(-c1nc(-c3cn(C)c4ncccc34)cs1)cn2CCN,27.4%,75.8%,71.1%,78.1%,41.1%,94.9%,41.8%,88.8%,85.6%,88.1%
CCC1C(=O)COC1=O (stereo not given),99.2%,83.9%,96.6%,108%,105%,71.4%,104%,109%,99.1%,87.9%
CCN1CCN(C(=O)[C@@]2(C)CC[C@]3(C)CC[C@]4(C)C(=CC(=O)[C@@H]5[C@@]6(C)CC[C@H](OCCC#N)C(C)(C)[C@@H]6CC[C@]54C)[C@@H]3C2)CC1,4.19% (active),63.2%,90.5%,92.3%,94.7%,99.2%,95.5%,100%,83.3%,93.3%
CCNCCCn1c2c(c3ccc([N+](=O)[O-])cc3c1=O)C(=O)c1cc(OC)cnc1-2,0% (active),-22% (active),-37% (active),12.3%,10.4%,-25.3% (active),-24.1% (active),-33.1% (active),8.88% (active),-40.2% (active)
COc1ccc(-c2n[nH]nc2-c2cc3ccccc3s2)cc1O,18.6%,21.1%,27.7%,38.2%,52.4%,15.5%,49%,16.1%,18.3%,13.5%
C=C1C(=O)O[C@H]2[C@H]1CC/C(Cn1cc(-c3ccc(F)cc3)nn1)=C\CC[C@@]1(C)O[C@@H]21,-15.1% (active),-34.1% (active),-16% (active),-1.87% (active),13.7%,102%,-40.3% (active),-91.3% (active),58.1%,35.6%
COc1ccc(-c2n/c(=C\c3c(O)[nH]c4ccc(OC)cc34)cc3c2=Nc2ccccc2-3)cc1,7.13% (active),-38.5% (active),11.8%,135%,-42.1% (active),114%,98.3%,-57.5% (active),26.1%,4.41% (active)
Cc1ccc(N(CC(=O)Nc2ccc(S(=O)(=O)N3CCC(N4CCCC4)CC3)cc2)S(=O)(=O)c2ccc(Cl)cc2)cc1,-29.5% (active),-3.71% (active),55.2%,88%,49.2%,96.9%,51%,-22.4% (active),66%,70.2%
O=C1/C(=C\c2ccco2)SC(=S)N1CCc1ccc(O)cc1,95.7%,83.1%,102%,103%,90.3%,100%,94.6%,105%,99.5%,103%
O=S(=O)(NCCNc1cc(-c2cn(-c3ccccc3)nc2-c2cccc(O)c2)ccn1)c1ccccc1,11.7%,32.7%,49.8%,92.1%,56.3%,69.5%,57.1%,63.3%,45.2%,43.9%
COc1cc(/C=C2\C(=O)N(CC(O)COc3cc(O)c4c(=O)cc(-c5ccccc5)oc4c3)c3ccccc32)cc(OC)c1O (stereo not given),45.9%,57.9%,77%,113%,78.7%,111%,51.3%,69.5%,85.1%,87.5%
Cc1nnc2nc(N)[nH]n2c1=O,78.9%,106%,98.8%,117%,99.4%,112%,103%,104%,112%,99.7%
C[C@]12CC[C@@H]3c4ccc(O)cc4CC[C@H]3[C@@H]1C[C@H](O)[C@@H]2O,99.2%,98.6%,103%,85.5%,99.8%,120%,98%,90.3%,86.6%,102%
Cc1nc([P+](c2ccccc2)(c2ccccc2)c2ccccc2)c(Sc2sc(-c3ccccc3)nc2[P+](c2ccccc2)(c2ccccc2)c2ccccc2)o1,18.6%,-7.25% (active),8.83% (active),41.3%,-1.77% (active),-12.2% (active),10.3%,-1.45% (active),14%,75%
O=C1CCN2C(=O)Nc3ccccc3C2C1 (stereo not given),96.8%,111%,105%,90%,97.6%,101%,102%,111%,103%,107%
Cc1csc(-c2ccc3c(c2)COC3(CCCN(C)C)c2ccc(F)cc2)c1 (stereo not given),-3.41% (active),-31.5% (active),39%,72.1%,45.9%,-22.4% (active),17.2%,58.7%,47.7%,78.6%
COc1cccc2c1C(=O)c1c(O)c3c(c(O)c1C2=O)C[C@@](O)(C(=O)CO)C[C@@H]3OC1C[C@H](N)[C@H](O)[C@H](C)O1 (stereo not given in full),-10.5% (active),0.341% (active),4.15% (active),9.77% (active),4.65% (active),8.44% (active),4.86% (active),-2.36% (active),-12.9% (active),72.9%
CC(=O)OC[C@]12CC[C@@H](/C(C)=N/O)[C@@H]1[C@H]1CC[C@@H]3[C@@]4(C)CCCNC(C)(C)[C@@H]4CC[C@@]3(C)[C@]1(C)CC2,51.8%,49.2%,73.3%,103%,53.9%,62.9%,88.9%,65.7%,76%,77.4%
COc1cc(OC)c2c(c1)c1nc3cc(C)c(C)cc3nc1n2CCN(C)C,49.4%,65.2%,79.3%,105%,87.8%,93.7%,87.2%,109%,91.9%,82%
COc1cc(/C=N/NC(=S)NNC(=S)NC2CCCCC2)cc(OC)c1OC,96.9%,70.1%,97.8%,106%,86.3%,110%,89.9%,103%,106%,97.5%
